Assay results as given in PubChem BioAssay (EPA / NIEHS).
Calls of active or inactive are those of the source. The calls were made as follows: active = hit-call score of the fitted dose curve at least 0.9, where 1 is the maximum; inactive = score below 0.9.

Assay: APR_HepG2_MitoMass_72hr: Apredica 72-hour HepG2 Assay for Mitochondrial Mass (AID 2282924);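 also: MitoTracker Red CMXRos stain intensity per cell imaged as mitochondrial mass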
Conditions: high-content imaging, actives raise or lower the signal
Method: APR_HepG2_72hr is a cell-based, multiplexed-readout assay that uses HepG2, a human liver cell line, with measurements taken at 72 hours after chemical dosing in a 384-well plate.APR_HepG2_MitoMass_72hr is one of 10 assay component(s) measured or calculated from the APR_HepG2_72hr assay. It is designed to make measurements of cell phenotype, a form of morphology reporter, as detected with fluorescence intensity signals by HCS Fluorescent Imaging technology.Data from the assay component APR_HepG2_MitoMass_72hr was analyzed into 1 assay endpoint. This assay endpoint, APR_HepG2_MitoMass_72hr, was analyzed with bidirectional fitting relative to DMSO as the negative control and baseline of activity. Using a type of morphology reporter, gain or loss-of-signal activity can be used to understand changes in the signaling. Furthermore, this assay endpoint can be referred to as a primary readout, because this assay has produced multiple assay endpoints where this one serves a signaling function. To generalize the intended target to other relatable targets, this assay endpoint is annotated to the cell morphology intended target family, where the subfamily is organelle conformation.
Cells were treated with dimethyl sulfoxide (DMSO) as a solvent control at a final concentration of 0.5% v/v or with compounds in DMSO with a resulting final DMSO concentration of 0.5% v/v. Compound treatment was done at concentrations of 0.39, 0.78, 1.56, 3.12, 6.24, 12.5, 25, 50, 100, and 200 uM in duplicate on each plate. Cells were treated with compounds for 1, 24, or 72 hr. Carbonyl […] m-chloro-phenylhydrazone (CCCP) and taxol were used as positive controls for mitochondrial function and cytoskeletal stability, respectively; DMSO served as the negative control for this experiment. Cells were fixed by the direct addition of 50 uL formaldehyde in Hank's Balanced Salt Solution (HBSS) to a final concentration of 3.7%. After incubation in the fixation medium for 30 min at room temperature (293-298 K), cells were rinsed twice with HBSS and treated with cell permeabilization buffer (16 uL of 0.5% Triton X-100) for 10 min at room temperature (293-298 K) before labeling. For mitochondrial membrane potential and mitochondrial measurements, pre-fixed cells were incubated with 50 uL of MitoTracker Red CMXRos (Invitrogen) at a concentration of 250 nM for 30 min before fixation. In the remaining cases, post-fixed cells were labeled by incubation with a multiplexed mixture of primary antibodies in HBSS for 60 min at room temperature (293-298 K) to detect immunoreactivity of c-Jun (1:500), phospho-histone H3 (1:100), phospho-histone H2A.x (1:200), p53 (1:400), alpha-tubulin (1:200) and Hoechst 33342 (2 ug/mL). Cells were labeled for multiplexed imaging on two separate plates: a) Hoechst 33342, MitoTracker Red, phospho-histone H3, and alpha-tubulin, and b) Hoechst 33342, phospho-histone H2A.x, and c-Jun. A final rinse with HBSS (50 uL) was performed before analysis. The primary and secondary antibodies for the proteins were phospho-histone H3 (rabbit anti-phospho-histone H3 and FITC-donkey anti-rabbit IgG), phospho-histone H2A.x (mouse anti-phospho-histone H2A.x and FITC-donkey anti-mouse IgG), c-Jun (rabbit anti-phospho-c-Jun and Cy3-donkey anti-rabbit IgG), p53 (sheep anti-p53 and Cy5-donkey anti-sheep IgG), alpha-tubulin (mouse anti-alpha-tubulin and Cy5-donkey anti-mouse IgG). These antibodies are available as the CellCiphr HepG2 assay kit (Millipore).Digital images of each well were captured using a Cellomics ArrayScan VTI (Thermo Scientific Cellomics) (0.8 NA objective, 0.63x optical coupler, and XF-93 filter set) at 20x magnification. The images were acquired using the autofocus feature of the ArrayScan instrument, which entails the following steps. First, the camera focuses on channel 1 (Hoechst 33342), where nuclei are identified. Second, a Z offset of 1 um is used for capturing mitochondria (MitoTracker Red). […]

Row | SMILES | outcome | AC50
1 | CCCCCCCCCCCCc1cccc(S(=O)(=O)O)c1 | inactive | 
2 | CC(C)(C)c1ccccc1O | inactive | 
3 | OCCN(CCO)CCO | inactive | 
4 | Clc1cccc(Cl)c1 | inactive | 
5 | Cc1cc(C)cc(C)c1 | inactive | 
6 | O=C(O)C1(c2ccc3c(c2)OC[C@H](Cc2ccc(-c4ccccc4)cc2)[C@H]3O)CCCC1 |  | 112 µM (active)
7 | O=C(N[C@H]1CN2CCC1CC2)c1ccc2c(c1)OCCO2 | inactive | 
8 | CN(C)C(=S)S |  | 0.0391 µM (active)
9 | Clc1cccc(Cl)c1Cl | inactive | 
10 | CC(C)O.CC(C)O.OCCN(CCO)CCO.OCCN(CCO)CCO.[Ti] | inactive | 
11 | N#Cc1cccnc1 | inactive | 
12 | Oc1c(Cl)cc(Cl)cc1Cl | inactive | 
13 | Oc1cc(Cl)c(Cl)cc1Cl | inactive | 
